From PubChem BioAssay
TEAD-YAP block: TEAD-YAP interaction inhibition; HEK-TIYL cells, TEAD-Gal4/YAP UAS-luciferase luminescence; inhibition, % at 9.12 µM; 1.4% of 640,000 active; in the data active = inhibition above about 32%
GPR151 activ: human GPR151 activation; activation, % at 11.2 µM; PathHunter beta-arrestin GPR151 cells, luminescence; Q8TDV0; 1% of 650,000 active; in the data active = activation above about 4.9%
FBW7 act: human FBW7 E3 ligase activation, primary screen. normalized activity (activation), % at 26.1 µM. Q969H0. 0.13% of 650,000 active. AlphaScreen FBW7–phospho-cyclin E peptide binding, activator screen; in the data active = normalized activity above about 1.9%;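 also: purified mutant Fbw7 with reduced substrate affinity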
MITF inh: blocks human microphthalmia-associated transcription factor; 0.91% of 650,000 active; AID 1259374; O75030; inhibition, % at 2.6 µM; AlphaScreen MITF homodimerization, bead proximity signal; in the data active = inhibition above about 50%
Target sequence (O75030 whole entry, looked up): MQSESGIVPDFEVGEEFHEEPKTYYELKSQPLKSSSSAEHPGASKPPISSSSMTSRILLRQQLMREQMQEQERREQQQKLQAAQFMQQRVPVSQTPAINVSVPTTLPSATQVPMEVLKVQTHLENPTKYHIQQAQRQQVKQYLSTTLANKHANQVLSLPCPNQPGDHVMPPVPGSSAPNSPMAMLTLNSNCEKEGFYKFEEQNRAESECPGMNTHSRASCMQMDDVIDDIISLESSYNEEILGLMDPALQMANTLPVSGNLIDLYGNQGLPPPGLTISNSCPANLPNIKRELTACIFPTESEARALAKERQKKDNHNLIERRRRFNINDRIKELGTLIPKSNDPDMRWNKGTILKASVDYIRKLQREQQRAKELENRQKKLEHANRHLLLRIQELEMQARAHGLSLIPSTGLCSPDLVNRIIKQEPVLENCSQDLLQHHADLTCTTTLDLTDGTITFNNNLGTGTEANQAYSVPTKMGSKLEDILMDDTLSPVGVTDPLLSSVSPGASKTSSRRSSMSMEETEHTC
GPR151 conf act: human GPR151 activation, confirmation screen; shares compounds with GPR151 activ; GPR151 PathHunter beta-arrestin cells, luminescence, 90 min; % of EA-reagent control over plate median; activation, % at 11.2 µM; 6,700 tested, under 10 active; AID 1508609;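 active = mean percent activation across replicates above the confirmation screen cutoff of 4.91%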
GPR119 counter: counter-screen for GPR151 activators: effect on human GPR119 | AID 1508611 | 0.3% of 6,700 active | shares compounds with GPR151 activ | activation, % at 11.2 µM | GPR119 PathHunter beta-arrestin cells, luminescence, 90 min; 0 = compound-well median, 100 = enzyme-acceptor control;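 active = mean percent activation in the counterscreen above 29.09%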;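 also: counterscreen on off-target GPR119 to flag nonselective hits from the GPR151 activator screen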
Of the large screens only hits and unclear results are named; the others gave an inactive call (follow-up assays come after a bar, where shown). Sampled rows, rich in hits. Any-hit rate of the full collection: about 3.5%.

Brc1nsc2nc(-c3ccccc3)cc(-c3ccccc3)c12	none
Clc1cc2nc(-c3ccco3)c(-c3ccco3)nc2cc1Cl	none
c1ccc2c(N3CCCCCC3)nc(CN3CCCC3c3nccs3)nc2c1 (stereo unspecified)	GPR151 activ 5.0 | GPR151 conf act inactive | GPR119 counter inactive
Cc1cc(=O)nc2c3ccccc3n(CC(=O)NCCN3CCCCC3C)n12 (stereo unspecified)	none
COC(=O)C(NC(=O)c1cccs1)C12CC3CC(CC(C3)C1)C2 (stereo unspecified)	GPR151 activ 5.1 | GPR151 conf act inactive | GPR119 counter inactive
CCOc1ccccc1NC(=O)c1cccs1	none
COC(=O)C1=C(C)NC(=S)NC1c1ccccc1OC (stereo unspecified)	GPR151 activ 5.6 | GPR151 conf act inactive | GPR119 counter inactive
COc1cccc(CN2CCN(C3CCCC3)C(CCO)C2)c1OC (stereo unspecified)	none
CCOc1ccc(-c2nc3s/c(=C\c4ccccc4F)c(=O)n3n2)cc1	GPR151 activ 10.8 | GPR151 conf act inactive | GPR119 counter inactive
COc1cccc(C2C(C#N)=C(N)Oc3n[nH]c(-c4cc(OC)ccc4OC)c32)c1 (stereo unspecified)	none
CCN1CCSc2ccc(C(=O)NCC3CCCO3)cc21 (stereo unspecified)	GPR151 activ 8.1 | GPR151 conf act inactive | GPR119 counter inactive
CCOC(=O)c1nc(N)nc(Nc2ccccc2)n1	GPR151 activ 11 | GPR151 conf act inactive | GPR119 counter inactive
CCOC(=O)CN(C)C(=O)c1ccccc1Oc1nc(OC)cc(OC)n1	none
CC(C(=O)O)N1C(=O)/C(=C/C=C/c2ccccc2)SC1=S (stereo unspecified)	GPR151 activ 7.4 | GPR151 conf act inactive | GPR119 counter inactive
O=C(COC(=O)c1cccc(N2C(=O)c3ccccc3C2=O)c1)Nc1cccc([N+](=O)[O-])c1	none
CC(=O)N(C1=C(N2CCCCC2)C(=O)c2ccccc2C1=O)c1ccc(F)c(F)c1	none
Cc1ccc(Cl)cc1NC(=O)Cn1cnc2c(-c3ccccc3)csc2c1=O	GPR151 activ 7.3 | GPR151 conf act inactive | GPR119 counter inactive
O=C(NCc1ccc2c(c1)OCO2)C1CC2CCCN2C12C(=O)Nc1ccccc12 (stereo unspecified)	GPR151 activ 5.1 | GPR151 conf act inactive | GPR119 counter inactive
CCOc1ccc(NC(=O)CC2C(=O)N(c3ccc(Cl)cc3)C(=S)N2CCc2ccccc2)cc1 (stereo unspecified)	none
Cc1cc(S(=O)(=O)N2CCN(c3ccc(F)cc3)CC2)c(Cl)cc1Cl	GPR151 activ 5.3 | GPR151 conf act inactive | GPR119 counter inactive
COCCN1C(=O)C(O)=C(C(=O)c2ccc(C)o2)C1c1ccc(C(C)(C)C)cc1 (stereo unspecified)	GPR151 activ 7.5 | GPR151 conf act inactive | GPR119 counter inactive
COc1cccc(-n2c(/C=C3\C(=O)N(C)c4ccccc43)nc3ccccc3c2=O)c1	none
O=C(NCc1ccco1)C1CC(=O)N(c2ccc(F)cc2)C1 (stereo unspecified)	none
Cn1c(SCC(=O)NC(=O)NC(C)(C)C)nnc1C(F)(F)F	none
Cc1nccn1CCNC(=O)c1cccc2ccccc12	GPR151 activ 6.0 | GPR151 conf act inactive | GPR119 counter inactive
COc1cccc2cc(-c3cc4cccc(OC)c4oc3=O)c(=O)oc12	none
COc1cc(Nc2nc(NCCO)c3[nH]cnc3n2)cc(OC)c1OC	none
COCCOC(=O)C1=C(C)NC2=C(C(=O)CC(c3cccs3)C2)C1c1ccc(O)cc1 (stereo unspecified)	none
Cc1cc(CNC2CCN(Cc3ccccc3)CC2)c(C)n1CC(C)C	GPR151 activ 6.8 | GPR151 conf act inactive | GPR119 counter inactive
Cc1cc(C(=O)N(CC#N)CC#N)ccc1[N+](=O)[O-]	GPR151 activ 7.7 | GPR151 conf act inactive | GPR119 counter inactive
O=S(=O)(/C=C/c1ccccc1)N1CCN(C/C=C/c2ccccc2)CC1	none
O=C(Nc1ccccn1)c1ccccc1Cl	GPR151 activ 6.0 | GPR151 conf act inactive | GPR119 counter inactive
O=C(Nc1ccc2ncsc2c1)c1ccc(F)cc1	none
NC(=O)c1ccc(-c2nc(NC3CC3)c3ncn(-c4ccsc4)c3n2)cc1	none
COc1ccc(O)c(/C=N/N=C2/C(=O)Nc3ccccc32)c1	GPR151 activ 6.6 | GPR151 conf act inactive | GPR119 counter inactive
O=C(CSc1ncc(-c2cccc(Br)c2)o1)Nc1ccc(F)cc1F	GPR151 activ 9.3 | GPR151 conf act inactive | GPR119 counter inactive
CCCNc1ccc2ncc(-c3cccc(O)c3)n2n1	none
Cc1sc2nc(C(C)C)n3c(SCC(=O)Nc4nccs4)nnc3c2c1C	none
COc1ccccc1NC(=O)c1cnn(-c2ccccc2)c1NC(=O)c1ccccc1Cl	none
Cc1cc(C)nc(-n2nc(C)c(C(O)(CC(=O)C(F)(F)F)C(F)(F)F)c2N)n1 (stereo unspecified)	GPR151 activ 11 | GPR151 conf act inactive | GPR119 counter inactive
CCCCNC(C)C1COc2ccccc2O1 (stereo unspecified)	none
Cn1nc([N+](=O)[O-])c2c(-c3nc4ccccc4n3C)c(N)n(CCc3ccccc3)c2c1=O	GPR151 activ 6.0 | GPR151 conf act inactive | GPR119 counter inactive
Cc1cc(C)c2[nH]c(=O)c(CN(CCCO)C(=O)c3ccncc3)cc2c1	none
O=C(N/N=C/c1ccccc1O)c1ccc(Cl)cc1Cl	GPR151 activ 5.1 | GPR151 conf act inactive | GPR119 counter inactive
CN(C)S(=O)(=O)c1ccc(C(=O)OCCCC(=O)c2ccc(F)cc2)cc1	GPR151 activ 11 | GPR151 conf act inactive | GPR119 counter inactive
COc1ccc(CN(CC2CCCO2)C(=O)c2cc3ccccc3oc2=O)cc1OC (stereo unspecified)	none
CCCNc1nc(-c2ccc(OC)cc2)nc2c1ncn2-c1ccsc1	none
O=C(c1cc2ccccc2oc1=O)N(Cc1ccc2c(c1)OCO2)CC1CCCO1 (stereo unspecified)	GPR151 activ 7.3 | GPR151 conf act inactive | GPR119 counter inactive
Cn1nc2c(c1C(=O)N1CCCC(CNC(=O)c3ccco3)C1)CCCC2 (stereo unspecified)	none
CCc1ccccc1NC(=O)c1ccc(F)c(S(=O)(=O)N2CCCCC2C)c1 (stereo unspecified)	GPR151 activ 6.7 | GPR151 conf act inactive | GPR119 counter inactive
O=C(c1cc2ccccc2oc1=O)N1CCN(c2ccccc2)CC1	GPR151 activ 6.3 | GPR151 conf act inactive | GPR119 counter inactive
N#Cc1cc(C(=O)c2cc(F)ccc2O)cn(C2CC2)c1=O	GPR151 activ 5.9 | GPR151 conf act inactive | GPR119 counter inactive
O=C(CSc1nnnn1-c1ccc(F)cc1)NCc1ccccc1C(=O)O	GPR151 activ 10 | GPR151 conf act inactive | GPR119 counter inactive
COc1ccc(-c2cc(-c3ccc(OC)cc3)c(C#N)c(SCC(=O)c3ccc(C)cc3)n2)cc1	none
COc1ccc(Nc2cc(C)nc3nc(C)nn23)c(OC)c1	none
COc1ccc(NC=NCCn2cnc3c2c(=O)n(C)c(=O)n3C)cc1	none
CCCCOc1ccc(CSCCN=C(N)N)cc1	none
